Assay outcomes (PubChem)
Compounds with a hit are over-represented: about 1.6% of the library has one in this group of screens.
KCNQ2 block – KCNQ2 (rat) channel inhibition | O88943 | CHO-K1 KCNQ2, FluxOR thallium flux, 20 min; active compounds read low | B-score at 10 µM | 310,000 compounds, 1.1% hits | AID 2156;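 active = fluorescence ratio B-score at most minus 3 library SDs, with starting brightness B-score within 2 library SDs, cut at about -5.5 in these data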
KCNQ2 pot – KCNQ2 (rat) channel potentiation; O88943; CHO-K1 KCNQ2, FluxOR thallium flux fluorescence; active compounds read high; B-score at 10 µM; 310,000 compounds, 0.54% hits;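 active = fluorescence ratio B-score at least 3 SD of library B-scores, with initial fluorescence B-score within 3 of them, cut at about 5.3 in these data; same plate scores as AID 2156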;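 note: B-score of peak minus minimum over baseline fluorescence ratio after K+ and Tl+ stimulus; positive B-score means potentiation of KCNQ2 with more thallium influx and brighter signal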
* = called active by the depositor; i = inactive; · = no result given.

SMILES	KCNQ2 block	KCNQ2 pot
CO/N=C/C(=N\Nc1cc(OC)cc(OC)c1)C(=O)c1ccccc1	-5.8*	-5.8
COc1ccc(S(=O)(=O)Nc2cc(S(=O)(=O)c3ccccc3)c(O)cc2C)cc1	i	0.29
COc1ccc(CN2CCN(C(=O)CC(C)C)CC2)cc1Br	i	·
Cc1nn(CC(=O)NCc2cccc3ccccc23)c(=O)c2ccccc12	i	·
O=C(N/N=C/c1cc(Br)ccc1O)c1ccccc1Cl	i	9.1*
O=c1oc2cc(O[C@@H]3OC[C@@H](O)[C@H](O)[C@H]3O)ccc2c2ccccc12	i	1.1
CCc1ccccc1NC1=NCC(=O)N1Cc1ccc(OC)cc1	i	·
O=C(Nc1ccc(Cl)c(Cl)c1)Nc1ccccc1O	i	11*
COc1ccc(/C=N/NC(=O)c2ccncc2)cc1CSc1nc2ccccc2s1	i	·
O=C(CSc1nc(N2CCCCC2)nc(N2CCCCC2)n1)N1CCN(c2ccccc2)CC1	i	19*
COC(=O)c1ccc(N2CCCCC2)c(N)c1	i	·
Cc1onc(-c2c(Cl)cccc2Cl)c1CO/N=C(\C#N)c1c(Cl)cccc1Cl	-5.5*	-5.5
O=C(CNC(c1ccccc1)c1ccccc1)NCc1ccccc1Cl	-6*	-6
O=C(O)CCCNC(=O)OCc1ccccc1	i	·
COc1ccc(C2SCC(=O)N2Cc2ccccc2)cc1 (configuration not stated)	i	·
CSc1nsc(/C=C/Nc2ccc(O)cc2C)c1C#N	i	·
C=CCOc1ccc(CNc2ccc(NC(=O)CCC)cc2)cc1OCC	i	1.7
CN(CC(=O)Nc1cccc(F)c1)C(=O)C1CCN(S(=O)(=O)c2ccc3c(c2)OCCO3)CC1	i	·
O=C(CSc1ccc(Cl)cc1)NCc1ccncc1	i	·
O=C(NCc1ccc2c(c1)OCO2)c1ccc2c(c1)N(Cc1c(F)cccc1Cl)C(=O)CS2	i	8.7*
N#Cc1ccccc1NC(=O)CSC1=Nc2ccccc2C2CC=NN12 (configuration not stated)	i	·
CCN(CC)C(=S)SCC(=O)c1ccc(F)cc1	i	·
NCCNc1ccc(C(=O)N2c3ccccc3Sc3ccccc32)cc1[N+](=O)[O-]	-8.1*	-8.1
CC(=O)c1cccc(N=Nc2c(-c3ccccc3)[nH]n(-c3ccccc3)c2=O)c1	i	0.6
Cn1c(SCC(=O)Nc2nccs2)nnc1-c1ccco1	i	·
SMILES	KCNQ2 block	KCNQ2 pot
CC(=O)c1cccc(OCC(O)CNCCc2ccc(Cl)cc2)c1 (configuration not stated)	i	0.27
CCc1cc2c3c([nH]c2cc1S(=O)(=O)N1CCC2(CC1)OCCO2)CCCC3=O	i	1.6
Cc1cc2oc(=O)cc(CN3CCN(S(=O)(=O)c4cccs4)CC3)c2cc1C	i	0.47
Cn1ncc(C#N)c1/N=C/N1CCCC1	i	0.14
CCOc1ccccc1N(C(=O)c1ccccc1Cl)C1=NC(C)(C)CS1	i	·
COc1ccccc1CCn1cnc2c3cc(C)ccc3n(C)c2c1=O	-7.4*	-7.4
COc1ccc(-c2cc(C(=O)N3CCN(c4ccccc4F)CC3)c3ccccc3n2)c(OC)c1	-8*	-8
Cc1ccc(C)c(C(=O)COC(=O)C(C)N2C(=O)C3C4CCC(C4)C3C2=O)c1 (configuration not stated)	i	·
Clc1ccc(CN2C3=NCCCN3c3ccccc32)cc1Cl	i	·
CCOP(=O)(OCC)c1nc(-c2cccc([N+](=O)[O-])c2)oc1N1CCCCC1	i	·
CCCCNC(=S)Nc1ccc([N+](=O)[O-])cc1	i	12*
CCOCCOC(=O)C1=C(C)NC(=O)NC1c1cc2c(cc1Br)OCO2 (configuration not stated)	i	0.01
CCCCn1c(=O)[nH]c(=O)c2c1nc(CN(C)Cc1cccc(OC)c1OC)n2CCC	i	2.9
CCC(=O)Nc1nc2ccccc2n1CCN1CCOCC1	i	·
Cc1nnnn1/C(=C\c1ccccc1)C(=O)OCC(=O)NC1CCCCC1	-6*	-6
CN(CC(=O)Nc1ccc(OC(F)(F)F)cc1)C1CCCCC1	i	·
CC1CN(c2nc3ccccc3nc2C(C#N)C(=O)OC2CCCCC2)CC(C)O1 (configuration not stated)	-5.9*	-5.9
CN(Cc1ccccc1)C(=O)CCn1c(=O)oc2ccccc21	i	1
CC(C)(O)C#Cc1ccc(C(=O)NCc2ccccc2F)cc1	i	·
O=[N+]([O-])c1ccc2nc(SCc3ccccc3Cl)sc2c1	-9.9*	-9.9
O=C(N/N=C/c1ccc(O)c(O)c1)c1ccc(CSc2cccc3cccnc23)cc1	i	1.1
